From PubChem BioAssay AID602450 (National Center for Advancing Translational Sciences (NCATS), 2012)
Active and inactive are the calls of the source. Calls follow the shape of the full dose curve.

Test: qHTS Assay for Inhibitors of Influenza NS1 Protein Function: Viral Replication TCID50 SAR for Probe
Conditions: Influenza virus replication in cells, TCID50 titer reduction
Excerpt: Influenza is a world-wide public health problem and emerging forms of the virus have the potential to cause a pandemic of equal or greater magnitude to the outbreaks recorded in 1918, 1957 or 1968. Vaccine development is proceeding and there also exist two classes of anti-influenza compounds. However these therapeutic modalities are neither fully effective nor widely enough available to fulfill global needs. In addition their potential usefulness against newly emergent strains is not known. Efforts are needed to develop novel agents against influenza virus, including broad-spectrum agents. Identification of small molecules that inhibit NS1 function either directly or by interfering with specific cellular pathways may be a key to increasing our defense against the virus.
We have miniaturized and optimized a cell based assay in which NS1 from influenza A is expressed in the budding yeast S. cerevisiae. NS1 is a multi-functional protein that counters the host innate immune response and facilitates viral versus cellular gene expression. Expression of NS1 causes a pronounced slow growth phenotype in yeast due to its intrinsic molecular activities. Small molecules that suppress the slow growth phenotype can be identified by a straightforward growth recovery assay using optical density (OD) as the measurement. The same yeast strain not expressing NS1 was used as positive control in the yeast growth recovery assay.
Hits resulting from this primary screen and other follow-up screens, were tested in two concentrations in this viral replication assay.
NIH Chemical Genomics Center [NCGC]
NIH Molecular Libraries Probe Centers Network [MLPCN]
Assay Submitter (PI): Daniel Engel, University of Virgina
Cell monolayers were infected at an m.o.i. of 0.1 for 48 h in the presence or absence of the compound, which was added at the beginning of infection. Virus titres were determined by TCID50 analysis (Reed, L. J. & Muench, H. (1938). A simple method of estimating fifty per cent endpoints. Am J Epidemiol 27, 493-497).
In the case of COc1cc(-c2ccnc3c2c(C)nn3-c2cccc(C(F)(F)F)c2)ccc1O, the Potency was 82.7 nM (active).
In the case of COc1cc(-c2ccnc3c2c(C)nn3-c2ccc(C(F)(F)F)cc2)ccc1O, the Potency was 155 nM (active).
For Cc1ccc(-n2nc(C)c3c(-c4ccc(O)c(O)c4)c(C#N)c(N)nc32)cc1C, the Potency was 234 nM (active).
For Cc1nn(-c2ccc(Cl)cc2)c2nc(N)c(C#N)c(-c3ccc(O)c(O)c3)c12, the Potency was 279 nM (active).
With COc1cc(-c2c(C#N)c(N)nc3c2c(C)nn3-c2ccc(F)cc2)ccc1O the Potency was 101 nM (active).
